# Screening results as filed in PubChem.
# An excerpt weighted towards active compounds, which were near 1.3% of everything screened.
# FEN1 inh-1: blocks human flap endonuclease 1; P39748; Recombinant FEN1 flap cleavage, fluorescence, 15 min; Potency, µM (highest dose often 114 µM), usual class: inhibitors; 390,000 tested, 0.35% active; AID 588795; note: nearly all actives have a fitted effect of over 65% in size
# Target sequence (P39748 whole entry, looked up): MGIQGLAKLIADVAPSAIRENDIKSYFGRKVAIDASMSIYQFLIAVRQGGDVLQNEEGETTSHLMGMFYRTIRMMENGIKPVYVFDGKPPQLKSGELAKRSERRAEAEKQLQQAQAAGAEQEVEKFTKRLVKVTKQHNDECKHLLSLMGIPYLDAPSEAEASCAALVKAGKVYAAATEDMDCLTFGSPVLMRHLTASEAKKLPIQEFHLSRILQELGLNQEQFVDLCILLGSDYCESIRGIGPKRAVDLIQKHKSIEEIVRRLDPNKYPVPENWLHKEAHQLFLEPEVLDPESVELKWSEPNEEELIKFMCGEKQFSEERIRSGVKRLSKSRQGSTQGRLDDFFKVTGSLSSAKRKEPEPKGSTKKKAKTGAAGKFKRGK
#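 FEN1 at 10 nM, compound pretreatment for 15 min (room temperature), 50 nM final substrate to initiate; endpoint reads at 0 and 15 min; DMSO-only plates used as vehicle background.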
# GRP78 ERSR act: ER stress response induction in glioma | Potency, µM, hits mostly activators | U87-MG GRP78 promoter luciferase reporter, 16 h | AID 602332 | 420,000 tested, 0.02% active; note: series mostly up to about 76 µM; nearly all actives have a fitted effect of over 35% in size
#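 Stably transfected U87-MG human glioma cells carrying a GRP78-based luminescent sensor were seeded at 1000 cells/well, pin-dosed with compounds and incubated 16 h. Luciferase reagent was then added, and end-point luminescence was read after 10 min at room temperature.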
# Pin1 inh: human Pin1 inhibition; AID 504891; Pin1 FP peptide displacement, HiFluor488, 10 min; Potency, µM (series often up to 115 µM), most hits filed as inhibitors; 390,000 tested, 0.009% active; active = well fitted inhibition curve with a large enough effect in the polarisation, with a control signal flat, not every such curve was filed as active; inconclusive = small, poorly fitted or top-dose-only effect, or effect the other way, or a change in a side signal; inactive = no such curve, though single readings can be large or run the other way; the % refers to the polarisation
# Target sequence (Q13526 whole entry, looked up): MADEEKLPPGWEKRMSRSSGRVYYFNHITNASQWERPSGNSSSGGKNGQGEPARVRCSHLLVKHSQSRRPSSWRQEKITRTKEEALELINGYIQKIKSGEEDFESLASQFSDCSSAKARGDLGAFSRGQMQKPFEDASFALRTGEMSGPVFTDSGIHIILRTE
# WRN helicase inh: WRN helicase (human) inhibition; 360,000 tested, 0.46% active; WRN helicase unwinding, fluorescent forked duplex, kinetic; Potency, µM (top dose mostly 114 µM), most hits filed as inhibitors; note: nearly all actives have a fitted effect of over 55% in size
#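 Primary qHTS, 1536-well format. 20 nM WRN + compound, 15 min RT; start with 100 nM forked fluorophore/quencher duplex, 2 mM ATP (final); kinetic read ex 525/em 598 nm.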
# PGK inhibitor: T. brucei PGK inhibition; P07378; AID 602233; 380,000 tested, 0.043% active; PGK/GAPDH coupled, Kinase-Glo luminescence, 60 min; Potency, µM (titrated, usually from 57.5 µM), usual class: inhibitors; note: nearly all actives have a fitted effect of over 60% in size
#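 Luminescent ATP detection (Kinase-Glo Plus) follows a 60-minute room-temperature incubation, with wells lacking PGK as controls. Buffer: 100 mM TEA (pH 7.6), 5 mM MgCl2, 0.01% Tween-20. Coupling enzyme GAPDH (100 nM final) supplies unstable 1,3-BPG in-well.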
# PI5P4Ka inh: PI5P4K alpha (human) kinase inhibition | PI5P4Kalpha enzyme, ADP-Glo luminescence, 60 min; stronger effect = lower value | 330,000 tested, 1.2% active | P48426 | max response, % | AID 652105; active = max response of -50% or lower; inconclusive = between -30% and -50%; inactive = -30% or higher; note: value at the top dose of about 77 µM
#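 ADP-Glo luminescence end-point after a 60 min room-temperature kinase reaction. PI5P4Kalpha and substrate in HEPES pH 7.4 buffer with EGTA, 0.1% CHAPS and 5% DMSO; ATP at 5 microM final.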
# FEN1 inh-2: FEN1 inhibition, cherry-pick retest. FEN1 flap cleavage, TAMRA/BHQ2 fluorogenic DNA substrate. 880 tested, 79% active. Potency, µM, actives largely listed as inhibitors. shares compounds with FEN1 inh-1; note: nearly all actives have a fitted effect of over 60% in size
# A number is an active result; . = inactive; ? = inconclusive; / = no result shown; [ ] = another dose, or the depositor's remark. Unless noted, calls come from the whole dose curve; as a rule, active = well fitted curve in the direction sought with a large enough effect; inconclusive = small, poorly fitted or top-dose-only effect, or another doubt; inactive = no such curve, though single readings can be large; an effect the other way counts as inactive or inconclusive.
SMILES,FEN1 inh-1,GRP78 ERSR act,Pin1 inh,WRN helicase inh,PGK inhibitor,PI5P4Ka inh,FEN1 inh-2
Cc1nc2ccccc2c(=O)n1NC(=O)c1ccco1,.,.,.,.,.,.,/
Cc1cccc2cc(C(c3nnnn3C(C)(C)C)N(Cc3ccco3)CC3CCCO3)c(=O)[nH]c12 (stereo not given),?,.,.,1.7µM,?,.,27
O=C(NN1C(=O)/C(=C/c2ccc(O)cc2)SC1=S)c1cccc(O)c1,.,.,?,.[11.6 µM],.,.,?
CCN(c1ccc(NC(=O)COC(=O)c2ccc([N+](=O)[O-])o2)cc1)C(C)C,.,.,.,.,.,.,/
CCc1cc2c(-c3ccccc3)cc(=O)oc2cc1OC(C)C(=O)O (stereo not given),.,.,.,.,.,.,/
Cc1ccc(C(=O)COC(=O)COc2ccccc2[N+](=O)[O-])s1,.,.,.,.,.,.,/
c1ccc(CC2CCN(c3ncnc4sccc34)CC2)cc1,.,.,.,.,.,.,/
Cc1cc(N/N=C/c2ccc(O)cc2)c2cccc(C)c2n1,?,.,.,45µM,.,.,38
COc1ccccc1Nc1nc(NCCCN(C)C)nc(N)c1[N+](=O)[O-],56.2µM,.,.,79.4µM,.,.,60.1
COc1ccccc1-c1ccnc(-n2ncc(C(=O)NCc3ccncc3)c2C)n1,/,.,/,/,/,/,/
Cc1cc(C)c2c(N)c3ccccc3nc2n1,45µM,.,.,.,.,/,38
COc1ccc(CN2CCCC(c3nc(-c4ccncc4)ncc3-c3ccccc3C)C2)c(OC)c1 (stereo not given),/,.,/,/,/,/,/
Cc1cccc(-c2cccc(C(=O)N3CCc4c(cnc(C)c4CNC(=O)c4cncs4)C3)c2)c1,/,.,/,/,/,/,/
COc1cc(-c2nnc(COC(=O)c3ccc([N+](=O)[O-])o3)o2)cc(OC)c1OC,/,.,/,.,.,.,8.5
O=c1[nH]c(-c2ccccc2)cs1,.,.,.,.,.,.,/
O=C(COC(=O)c1ccc([N+](=O)[O-])o1)Nc1cccc(S(=O)(=O)N2CCCCC2)c1,?,.,.,.[11.6 µM],.,.,30.1
O=C(COC(=O)c1ccc([N+](=O)[O-])s1)NCCc1ccccc1,?,.,/,.,.,.,/
O=C(N[C@@H]1c2ccccc2C2(CCN(C(=O)c3cc4ccccc4oc3=O)CC2)[C@H]1O)c1cccnc1,/,.,/,/,/,/,/
CN(c1ccccc1)c1ccc(/C=C(/CCC(=O)O)c2nc3ccccc3s2)cc1[N+](=O)[O-],50µM,.,/,?,?,?,67
O=[S+]([O-])(c1ccc2c(c1)OCCO2)N1CCN([S+](=O)([O-])c2cc(Cl)ccc2F)CC1,/,/,.,/,/,/,/
O=C(O)c1ccc(N2C(=O)c3cccc4c(C(=O)O)ccc(c34)C2=O)cc1,50µM,.,?,50µM,?,?,21
CN(C)CCCN1C(=O)c2cccc3cccc(c23)C1=O,?,.,.,.[11.6 µM],.,.,67
CCc1ccc2nc3nc(C)cc(C)c3c(N)c2c1,?,.,.,.,.,/,?
CCOc1cccc2c1Oc1nc(-c3ccccc3)nc(SCC(=O)Nc3ccc(F)cc3)c1C2,.,.,.,/,.,/,/
O=C1c2cccc3c(Cl)ccc(c23)C(=O)N1O,0.5µM,.,.,?,.,/,1.1
SMILES,FEN1 inh-1,GRP78 ERSR act,Pin1 inh,WRN helicase inh,PGK inhibitor,PI5P4Ka inh,FEN1 inh-2
Cc1cc(C)c2c(=N)c3ccccc3n(CCCCCCCCn3c4ccccc4c(=N)c4c(C)cc(C)nc43)c2n1,7.08µM,.,?,50.1µM,.,-66.5,5.36
COc1cc(C(=O)NC2CCN(C)CC2)ccc1Nc1ncc2c(n1)N(C1CCCCC1)CCC(=O)N2C,?,.,.,.,.,.,38
O=c1[nH]c2ccc(S(=O)(=O)N3CCN(S(=O)(=O)c4c(F)cccc4F)CC3)cc2[nH]c1=O,/,/,?,/,/,/,?
COc1cc([N+](=O)[O-])ccc1NC(=O)Nc1cnccn1,.,.,?,.,.,.,?
COc1cc(/C=N/Nc2nc(-c3ccc(S(=O)(=O)N(C)C)cc3)cs2)ccc1O,?,.,.,.,.,.,/
Cc1ccc(C(=O)/C=C/c2cc(Br)cc(Br)c2O)o1,?,.,.,79.4µM,.,.,84.9
O=C(COC(=O)c1ccc([N+](=O)[O-])s1)c1ccc[nH]1,.,.,.,.[11.6 µM],.,?,3.4
CCN1CCN(C(=O)N[C@H](C(=O)N[C@@H]2C(=O)N3[C@@H](C(=O)O)C(C)(C)S[C@@H]23)c2ccccc2)C(=O)C1=O,/,.,/,/,/,/,/
